# Laboratory results taken from ChEMBL document CHEMBL3988442, “University of Dundee, Small-Polar-MMV Screening Library” (2021).
# About 960 (1.5%) of roughly 66,000 compounds showed an effect of 50% or more. Many of the other results were omitted from the sample, so strong results are more common in it than they were.
# System: Trypanosoma brucei
# Test: Trypanosoma brucei 72 hour study
# Type: functional, organism-based
# Parameters: scale not given: in the data most compounds retested in dose-response had high values
Structure (SMILES),"Percent Effect (30 µM, 30.03 µM)","Percent Effect (30.3 µM, […])"
Cc1cccnc1NC(=O)C(C)Cn1nc(C(F)(F)F)cc1C (stereo not given),53.66%,
CCNC(=O)CCc1c(C)nc2cc(O)nn2c1C,30.72%,
CCNC(=O)NC[C@H]1COCc2nc3cc(C)ccc3n21,,32.27%
CC(C)c1ncc2c(n1)CN(Cc1cccc3c1OCCO3)CC2,65.77%,
Cn1ccnc1C(=O)N1CCC2(CCN2c2ncccn2)C1.O=C(O)C(F)(F)F (stereo not given),,-37.97%
CC(C)CCNc1nc(C(=O)NC2CC2)cs1,-29.09%,
O=C(O)CCn1ccc2c(nnc3c(-c4ccc(F)cc4)cnn32)c1=O,-41.42%,
CC(=O)N1CCC[C@@H](NCc2c[nH]c3ccccc23)[C@@H]1c1ccc(C)s1.Cl,,-17.97%
Cc1ccccc1N1CCN(c2nc(N(C)C)nc3c2CCNC3)CC1,-31.91%,
O=C(O)C(F)(F)F.O=C(c1cnoc1)N1CCC[C@]2(C[C@@H](Oc3ccccn3)CO2)C1,-14.73%,
COc1cc(-c2nc3c([nH]2)CCCNC3=O)ccc1O,4.773%,
CCC(CN1CCCC1)n1cncc1-c1cnn(-c2ccccc2)c1.Cl (stereo not given),,-6.567%
CN1CCC(N2Cc3nc(N)ncc3C2=O)CC1,,-14.03%
O=C1CN(C(=O)c2ccc(Cl)cc2)CC(O)CN1Cc1cccs1 (stereo not given),,99.92%
O=C(c1cc2cc(F)ccc2[nH]1)N1CCC(Nc2cccnn2)CC1,,-6.499%
CCC(=O)N1CCN(C(=O)CCn2cc(Cl)cn2)[C@H]2CS(=O)(=O)C[C@H]21,35.1%,
CCc1ccc(C(O)CN2CCN(c3cccc(OC)c3)CC2)cc1 (stereo not given),-8.228%,
c1cc(-c2n[nH]c(CNc3nnc(C4CC4)o3)n2)ccn1,,0.7676%
COCC(C)NCc1nc(-c2ccc(C)cc2)c(-c2ccccn2)[nH]1 (stereo not given),72.12%,
CCn1ccnc1C1CCN(Cc2cccc(Cl)c2)CC1,-40.4%,
Cc1ccc(CN2CCOC3(CCCN(c4cccc(F)c4)C3)C2)o1.O=C(O)C(F)(F)F.O=C(O)C(F)(F)F (stereo not given),,98.9%
CCCc1cncnc1N1CCC(NCc2ccc(O)cc2)CC1,63.63%,
O=C(O)C(F)(F)F.O=C(c1ccc[nH]1)N1CCn2cc(Cn3cccn3)nc2C1,,63.53%
CCN(Cc1c(F)cccc1Cl)c1cc(C2CCNCC2)nc(C)n1,88.22%,
CN(C)CCn1c([C@@H]2CCCO2)cc2cccnc21.Cl,,-17.47%

Structure (SMILES),"Percent Effect (30 µM, 30.03 µM)","Percent Effect (30.3 µM, […])"
Cc1cc(C)c(-c2nc(-c3c(C)ncc4c3CCNC4)no2)o1,-0.4206%,
CC1=N[C@@]2(CC[C@@H]3CN(Cc4ccccc4F)C[C@@H]32)C(=O)N1CC1CC1.O=C(O)C(F)(F)F,55.44%,
CCOC(=O)C1(CCOC)CCN(Cc2nccn2CC)CC1,,-0.1521%
O=C(CC1CC1)NCc1cn2c(n1)CN(CC1CC1)CC2.O=C(O)C(F)(F)F,14.47%,
O=C(O)C(F)(F)F.O=C(O)C(F)(F)F.c1cc(CN2CC[C@@H]3[C@@H](CO[C@H]3CN3CCOCC3)C2)cs1,,-46.86%
Cc1ccc(N2CCCC(c3[nH]ncc3Cc3ccccc3)C2)nn1 (stereo not given),42.86%,
COCCO[C@H]1CCN(C(=O)NC2CC2)[C@H]1Cc1cnn(C)c1,-38.19%,
NC(=O)CNC(=O)c1ccc(CNCc2ccc(F)cc2F)cc1,-29.88%,
O=C(NCc1ccnc(C2CCCOC2)n1)c1cccs1 (stereo not given),,-2.313%
CC(C)n1ccnc1C1CCN(Cc2ccc(Cl)c(F)c2)CC1,33.49%,
CCN(Cc1ccc(O)c(C(=O)O)c1)CC1CCOCC1,-62.42%,
CCNC(=O)c1cnc(Cc2ccc(F)cc2)s1,3.769%,
CCOCc1ccc(CNC2=NCCCN2)cc1.I,,-5.411%
CSc1ccc(C(CN)N2CCc3sccc3C2)cc1 (stereo not given),-3.703%,
Cc1cc2occ(CC(=O)N3CCC4(CCCN(C)C4=O)C3)c2cc1Cl (stereo not given),,2.516%
O=C(COC[C@@]12CCC[C@@H]1CN(C1CCC1)C2)N1CCCC1.O=C(O)C(F)(F)F,,-61.71%
O=C1CN(C(=O)c2ccc(F)cc2)CC(O)CN1Cc1cccs1 (stereo not given),,5.097%
CCOC(=O)C1CCCCN1Cc1c[nH]nc1-c1ccc(F)cc1F (stereo not given),,-2.201%
O=C(NCCC1COc2ccccc2O1)c1ccc(N2CC(O)C2)nc1 (stereo not given),57.01%,
Cc1ccc(C)c(CSc2nnc(C(N)C(C)C)o2)c1.Cl (stereo not given),-51.12%,
Cc1nc(Nc2cnccn2)cc(C2CCCN2)n1.Cl (stereo not given),,-13.8%
CCn1ccnc1C1CCN(Cc2cccc(C)n2)CC1,-34.54%,
CC(C)c1n[nH]c(C2CN(C(=O)CCn3ccccc3=O)CCO2)n1 (stereo not given),52.13%,
FC(F)(F)c1cccc(OC2CCN(Cc3ncc[nH]3)CC2)c1,-13.87%,
O=C(CC1CC1)N1CCC2(CC1)CN(c1ncc(F)cn1)CCO2,,-27.29%
